Our source for the log2 fold change values is the supplement of paper PMC10849652.

Targets with a hit are over-represented here; the source holds about 7,900 in all. About 0.6% of all pairs of compound and target were hits. A number with no mark means an inactive call.

UniProt P04183, sequence (P04183 whole entry, looked up): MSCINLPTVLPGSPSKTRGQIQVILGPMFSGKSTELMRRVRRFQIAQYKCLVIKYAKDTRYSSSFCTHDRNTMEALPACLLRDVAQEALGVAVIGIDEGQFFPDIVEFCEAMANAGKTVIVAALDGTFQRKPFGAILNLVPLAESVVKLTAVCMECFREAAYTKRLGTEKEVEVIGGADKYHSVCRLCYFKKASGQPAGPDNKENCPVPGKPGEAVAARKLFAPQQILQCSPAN
UniProt Q92536, sequence (Q92536 whole entry, looked up): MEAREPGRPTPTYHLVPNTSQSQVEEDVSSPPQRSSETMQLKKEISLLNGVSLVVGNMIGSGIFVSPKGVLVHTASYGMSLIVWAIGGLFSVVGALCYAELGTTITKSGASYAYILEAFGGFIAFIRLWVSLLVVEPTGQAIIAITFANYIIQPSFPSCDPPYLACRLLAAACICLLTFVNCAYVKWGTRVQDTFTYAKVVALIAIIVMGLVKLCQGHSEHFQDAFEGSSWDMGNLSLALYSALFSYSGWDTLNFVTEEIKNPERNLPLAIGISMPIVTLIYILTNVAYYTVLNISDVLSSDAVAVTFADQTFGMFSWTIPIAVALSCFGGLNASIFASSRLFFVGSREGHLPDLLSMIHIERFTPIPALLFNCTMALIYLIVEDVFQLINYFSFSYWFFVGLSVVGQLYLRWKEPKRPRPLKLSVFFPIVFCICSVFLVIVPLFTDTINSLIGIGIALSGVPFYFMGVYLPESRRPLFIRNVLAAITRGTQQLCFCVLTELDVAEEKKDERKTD
UniProt Q92797, sequence (Q92797 whole entry, looked up): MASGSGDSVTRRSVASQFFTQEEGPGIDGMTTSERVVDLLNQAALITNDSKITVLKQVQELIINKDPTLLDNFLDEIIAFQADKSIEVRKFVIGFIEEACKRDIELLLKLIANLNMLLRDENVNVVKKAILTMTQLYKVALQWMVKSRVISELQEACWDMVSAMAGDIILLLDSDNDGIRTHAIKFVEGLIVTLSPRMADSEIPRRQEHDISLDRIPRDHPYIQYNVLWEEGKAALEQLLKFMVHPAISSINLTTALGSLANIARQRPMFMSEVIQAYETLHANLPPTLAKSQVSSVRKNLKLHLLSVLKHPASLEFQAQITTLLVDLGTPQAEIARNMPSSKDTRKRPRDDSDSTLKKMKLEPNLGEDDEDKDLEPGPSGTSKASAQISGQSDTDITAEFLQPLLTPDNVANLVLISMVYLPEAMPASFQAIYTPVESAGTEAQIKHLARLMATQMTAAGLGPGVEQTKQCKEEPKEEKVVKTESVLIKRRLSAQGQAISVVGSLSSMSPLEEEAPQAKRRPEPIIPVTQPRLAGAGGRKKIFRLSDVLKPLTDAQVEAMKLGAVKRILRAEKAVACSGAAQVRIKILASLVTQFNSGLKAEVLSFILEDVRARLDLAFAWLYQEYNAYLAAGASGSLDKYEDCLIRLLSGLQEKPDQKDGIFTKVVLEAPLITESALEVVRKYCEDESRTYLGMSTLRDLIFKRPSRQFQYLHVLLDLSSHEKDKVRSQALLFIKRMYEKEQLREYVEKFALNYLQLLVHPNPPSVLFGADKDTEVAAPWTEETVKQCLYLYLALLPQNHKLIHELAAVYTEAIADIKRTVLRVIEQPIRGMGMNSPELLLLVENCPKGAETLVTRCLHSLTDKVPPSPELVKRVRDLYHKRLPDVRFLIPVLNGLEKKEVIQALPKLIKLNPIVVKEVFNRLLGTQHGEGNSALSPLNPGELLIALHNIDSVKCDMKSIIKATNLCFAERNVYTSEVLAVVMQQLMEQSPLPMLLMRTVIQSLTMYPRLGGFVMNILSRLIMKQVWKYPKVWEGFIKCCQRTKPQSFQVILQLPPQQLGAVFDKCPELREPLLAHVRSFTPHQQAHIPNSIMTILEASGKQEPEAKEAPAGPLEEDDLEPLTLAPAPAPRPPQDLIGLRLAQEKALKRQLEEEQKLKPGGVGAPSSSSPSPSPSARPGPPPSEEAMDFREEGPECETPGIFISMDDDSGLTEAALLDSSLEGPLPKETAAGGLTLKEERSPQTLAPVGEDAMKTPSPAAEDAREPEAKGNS
UniProt Q8NEW0, sequence (Q8NEW0 whole entry, looked up): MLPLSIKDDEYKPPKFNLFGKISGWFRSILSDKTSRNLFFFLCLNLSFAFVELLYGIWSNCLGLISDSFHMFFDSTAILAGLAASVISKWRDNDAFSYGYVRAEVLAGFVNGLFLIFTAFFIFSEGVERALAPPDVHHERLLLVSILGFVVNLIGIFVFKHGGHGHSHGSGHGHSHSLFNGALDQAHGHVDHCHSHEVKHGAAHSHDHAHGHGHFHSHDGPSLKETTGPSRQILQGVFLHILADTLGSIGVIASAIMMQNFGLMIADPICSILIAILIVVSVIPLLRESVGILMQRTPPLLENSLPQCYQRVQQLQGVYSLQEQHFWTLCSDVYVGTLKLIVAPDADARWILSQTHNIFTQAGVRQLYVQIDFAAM
UniProt Q13596, sequence (Q13596 whole entry, looked up): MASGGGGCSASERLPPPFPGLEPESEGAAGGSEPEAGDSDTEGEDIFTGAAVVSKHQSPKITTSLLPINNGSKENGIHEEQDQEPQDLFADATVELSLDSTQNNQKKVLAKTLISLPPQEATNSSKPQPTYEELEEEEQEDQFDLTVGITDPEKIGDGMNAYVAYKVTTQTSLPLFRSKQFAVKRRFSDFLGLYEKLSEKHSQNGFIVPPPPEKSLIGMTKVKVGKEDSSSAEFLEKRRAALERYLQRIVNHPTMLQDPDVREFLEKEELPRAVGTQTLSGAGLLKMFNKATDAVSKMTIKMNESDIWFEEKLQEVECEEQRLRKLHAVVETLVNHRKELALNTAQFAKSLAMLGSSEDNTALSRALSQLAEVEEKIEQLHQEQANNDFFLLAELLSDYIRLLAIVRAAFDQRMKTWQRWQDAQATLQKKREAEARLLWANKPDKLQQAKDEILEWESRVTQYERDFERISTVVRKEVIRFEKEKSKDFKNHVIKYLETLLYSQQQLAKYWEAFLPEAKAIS
UniProt Q8IY18, sequence (Q8IY18 whole entry, looked up): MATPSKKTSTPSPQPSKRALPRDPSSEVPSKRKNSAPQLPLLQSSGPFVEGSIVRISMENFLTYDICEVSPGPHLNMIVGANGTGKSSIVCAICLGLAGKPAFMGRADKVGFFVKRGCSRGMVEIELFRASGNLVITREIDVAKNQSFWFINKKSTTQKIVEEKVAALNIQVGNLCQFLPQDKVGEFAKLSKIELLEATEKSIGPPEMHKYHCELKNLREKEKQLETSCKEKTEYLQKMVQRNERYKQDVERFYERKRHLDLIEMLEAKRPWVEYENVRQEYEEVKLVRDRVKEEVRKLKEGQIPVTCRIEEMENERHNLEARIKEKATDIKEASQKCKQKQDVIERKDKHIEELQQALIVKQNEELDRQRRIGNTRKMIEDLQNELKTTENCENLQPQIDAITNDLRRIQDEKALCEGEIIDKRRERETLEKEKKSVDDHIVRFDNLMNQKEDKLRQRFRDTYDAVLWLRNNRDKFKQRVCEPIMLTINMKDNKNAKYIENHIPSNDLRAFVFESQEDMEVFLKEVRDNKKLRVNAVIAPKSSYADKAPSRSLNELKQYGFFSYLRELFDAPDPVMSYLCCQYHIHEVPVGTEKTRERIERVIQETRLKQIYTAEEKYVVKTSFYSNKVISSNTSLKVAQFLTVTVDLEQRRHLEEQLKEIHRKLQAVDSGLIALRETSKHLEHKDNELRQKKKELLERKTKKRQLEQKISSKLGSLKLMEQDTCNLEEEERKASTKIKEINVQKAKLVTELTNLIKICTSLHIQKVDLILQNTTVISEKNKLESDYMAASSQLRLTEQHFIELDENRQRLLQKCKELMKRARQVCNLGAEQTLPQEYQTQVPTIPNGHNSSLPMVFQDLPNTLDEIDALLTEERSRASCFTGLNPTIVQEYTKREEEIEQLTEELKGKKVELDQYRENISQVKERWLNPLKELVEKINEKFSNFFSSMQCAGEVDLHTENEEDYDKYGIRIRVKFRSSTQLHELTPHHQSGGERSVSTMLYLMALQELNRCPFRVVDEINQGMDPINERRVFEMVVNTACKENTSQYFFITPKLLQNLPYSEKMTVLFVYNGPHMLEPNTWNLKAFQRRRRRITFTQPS
UniProt Q969G3, sequence (Q969G3 whole entry, looked up): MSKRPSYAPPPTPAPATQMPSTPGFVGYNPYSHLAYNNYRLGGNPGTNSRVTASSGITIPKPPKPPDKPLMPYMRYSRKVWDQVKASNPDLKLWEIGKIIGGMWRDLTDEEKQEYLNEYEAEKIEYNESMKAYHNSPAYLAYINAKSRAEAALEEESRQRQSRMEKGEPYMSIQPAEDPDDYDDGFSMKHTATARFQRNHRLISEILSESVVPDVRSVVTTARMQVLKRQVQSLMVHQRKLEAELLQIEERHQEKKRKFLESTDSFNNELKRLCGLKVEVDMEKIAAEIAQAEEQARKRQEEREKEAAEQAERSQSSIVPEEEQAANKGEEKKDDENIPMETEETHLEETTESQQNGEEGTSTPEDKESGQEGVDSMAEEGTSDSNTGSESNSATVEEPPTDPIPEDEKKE
UniProt P56962, sequence (P56962 whole entry, looked up): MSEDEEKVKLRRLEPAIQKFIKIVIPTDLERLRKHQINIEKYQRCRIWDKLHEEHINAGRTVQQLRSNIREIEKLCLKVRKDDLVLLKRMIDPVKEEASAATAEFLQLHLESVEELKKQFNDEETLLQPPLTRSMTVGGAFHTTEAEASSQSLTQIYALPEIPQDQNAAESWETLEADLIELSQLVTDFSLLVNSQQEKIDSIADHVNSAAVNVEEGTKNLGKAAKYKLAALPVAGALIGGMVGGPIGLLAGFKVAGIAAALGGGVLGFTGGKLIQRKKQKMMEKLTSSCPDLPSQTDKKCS
UniProt P30626, sequence (P30626 whole entry, looked up): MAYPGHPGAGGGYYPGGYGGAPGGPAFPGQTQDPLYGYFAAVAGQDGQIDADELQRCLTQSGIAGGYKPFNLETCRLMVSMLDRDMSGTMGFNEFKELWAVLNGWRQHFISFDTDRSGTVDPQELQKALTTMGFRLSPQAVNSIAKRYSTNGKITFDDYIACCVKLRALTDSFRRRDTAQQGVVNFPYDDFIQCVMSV

Compound in this assay: Cc1ncc(-c2ccnc(Nc3ccc(S(C)(=O)=O)cc3)n2)n1C(C)C
The assay is described as follows: log2 fold change, soluble protein after heating vs DMSO (PISA); higher = thermal stabilisation; K562 cells, 10 uM, 30 min; active = over 0.2 and 3.5 SD of the protein, either way, in both replicates (recomputed). In outline:
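K562 cells at 2×10^6 cells/mL were exposed to 10 μM compound for 30 min, then aliquots were heated for 3 min across 48°C-58°C, pooled, and extracted in PBS containing 0.5% NP-40 at 4°C. The supernatant after 21,000xg for 90 min was taken as soluble protein and measured by TMTpro 16plex LC-MS/MS with channel sums equalised. Thermal stability is reported relative to control samples, with values from duplicates. Fold changes are given on a log2 scale.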
STAT5B (UniProt P51692): the log2 fold change is 0.162.
Turning to STAT3 (UniProt P40763), the log2 fold change was 0.026.
The result for STAM2 (UniProt O75886) reads -0.008.
Then TIAL1 isoform 2 (UniProt Q01085), with 0.074; and SLC38A9 (UniProt Q8NBW4), with -0.081.
Consider STAT5A (UniProt P42229), for which the log2 fold change is -0.051.
Then SNX5 (UniProt Q9Y5X3), with -0.314; and SMARCE1 (UniProt Q969G3), with -0.055; and SRSF3 (UniProt P84103), with 0.082.
Then SMC5 (UniProt Q8IY18), with 0.082.
Regarding SNX1 (UniProt Q13596), the log2 fold change was -0.45 (active).
On to TARBP1 (UniProt Q13395), for which the log2 fold change is -0.026.
With STX17 (UniProt P56962), the log2 fold change was -0.051.
The result for SMARCAD1 isoform 2 (UniProt Q9H4L7) reads -0.049.
TIMM10 (UniProt P62072): the log2 fold change is -0.027.
Turning to SPCS2 (UniProt Q15005), the log2 fold change is 0.
Then SMAP2 (UniProt Q8WU79), with 0.044; and TK1 (UniProt P04183), with -0.036.
Then TIMM44 (UniProt O43615), with 0.006; and TIMM29 (UniProt Q9BSF4), with -0.039; and SRI (UniProt P30626), with -0.036.
The result for SORT1 (UniProt Q99523) reads -0.122; that for SLC7A6 (UniProt Q92536), -0.007; that for SYF2 (UniProt O95926), 0.308.
STK25 (UniProt O00506): the log2 fold change is -0.033.
For the target SYMPK (UniProt Q92797), the log2 fold change is 0.037.
With SP1 (UniProt P08047), the log2 fold change was -0.02.
Turning to SSB (UniProt P05455), the log2 fold change is -0.123.
The result for STARD3NL (UniProt O95772) reads -0.001; that for SPG21 (UniProt Q9NZD8), 0.171; that for SRP68 (UniProt Q9UHB9), 0.055.
As to TJP2 isoform 7 (UniProt Q9UDY2), the log2 fold change is -0.025.
Take SPPL2B (UniProt Q8TCT7): the log2 fold change is 0.009.
Turning to SRSF7 (UniProt Q16629), the log2 fold change is 0.044.
SNW1 (UniProt Q13573): the log2 fold change is 0.088.
The result for TBC1D23 (UniProt Q9NUY8) reads -0.056; that for SLC30A7 (UniProt Q8NEW0), 0.003.
